Inconclusive results are not listed. Unmarked numbers belong to inactive results. Calls of active or inactive are those of the source. Calls follow the shape of the dose curve; as a rule, active = well fitted inhibition curve with a large enough effect; inconclusive = small, poorly fitted or top-dose-only effect; inactive = flat fitted curve, though single readings scatter.
experiment: P-glycoprotein substrates identified in KB-8-5-11 adenocarcinoma cell line, qHTS therapeutic library screen (AID 1346987); details: KB-8-5-11 (P-gp overexpressing) viability, CellTiter-Glo, 72 h; series mostly up to 44.5 µM; activity change, negative = cytotoxicity: at the top concentration; also: nearly all actives have a fitted effect of over 65% in size
In short: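 Compounds are pinned in dose-response onto KB-8-5-11 cells (500 cells/well, colchicine-free medium) and left 72 h at 37 degree C. CellTiter-Glo luminescence then yields AC50 values.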
% is scaled to controls: 0 for no effect and ±100 for the full control effect; potency is read from the fitted curve at half-maximal effect.

Row | Compound | activity change, negative = cytotoxicity | Potency
1 | C/C=C(/C)C(=O)O[C@@H]1C[C@@H](OC(=O)CC(C)C)C2(C)C3C(=O)C=C(C)C2C3C1(C)C (stereo not given in full) | -21% [at 17.3 µM] | –
2 | CC(=O)OCC(=O)[C@@]1(O)[C@H](C)C[C@H]2[C@@H]3C[C@H](F)C4=CC(=O)C=C[C@]4(C)[C@H]3[C@@H](O)C[C@@]21C | -11.1% | –
3 | Cc1cc(NC(=O)c2cccc(NC(=O)/C=C/CN(C)C)c2)ccc1Nc1nccc(-c2cccnc2)n1 | 3.1% | –
4 | CCN1CCN(Cc2ccc(NC(=O)c3ccc(C)c(Oc4ncnc5[nH]c(C)cc45)c3)cc2C(F)(F)F)CC1 | – | 20.6 µM (active)
5 | C[C@@H]1C[C@H]2C3C[C@H](F)C4=CC(=O)C=CC4(C)[C@@]3(F)[C@@H](O)CC2(C)[C@@]1(O)C(=O)COC(=O)C(C)(C)C (stereo not given in full) | -14.2% | –
6 | O=C(Nc1ncc([N+](=O)[O-])s1)c1ccccc1O | – | 5.8 µM (active)
7 | CCCCC(=O)O | – | inactive
8 | Cc1cc(Nc2ccccc2C(=O)O)ccc1Cl | 1.76% | –
9 | CCc1cc(C(N)=O)ccc1-n1nc(C(C)C)c2c(-n3cnc(-c4cnn(C)c4)c3)ccnc21 | – | 3.66 µM (active)
10 | CCc1cc2c(cc1CC)CC(NCC(O)c1ccc(O)c3[nH]c(=O)ccc13)C2 (stereo not given) | 8.45% | –
11 | C/C(=C/CO)CCC1C(C)CCC2C(C)(C)CCCC12C (stereo not given) | 7.09% | –
12 | O=S(=O)(O)Oc1ccc(C(c2ccc(OS(=O)(=O)O)cc2)c2ccccn2)cc1 | 8.69% | –
13 | C=CC(C)(C)c1[nH]c2ccccc2c1C[C@@H]1NC(=O)[C@H](C)NC1=O | -5.67% | –
14 | O=C(CO)[C@@H](O)[C@H](O)[C@H](O)CO | 0.351% | –
15 | O=C(O)c1cccc(/C=C2/C[C@@H]3[C@@H](/C=C/[C@@H](O)C4CCCCC4)[C@H](O)C[C@@H]3O2)c1 | -6.44% | –
